These binders were tested against AgAbp1 (assay: SPOT peptide array binding signal intensity (averaged, normalized) (arbitrary units (background-subtracted, floor 0; scale differs between SH3 domains)); higher = stronger binding of the SH3 domain to the peptide).
How it was run: (§1)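 Binding signal is given in arbitrary units that differ between domains and is the normalized, background-subtracted spot intensity averaged across replicates. Each GST-SH3 fusion from one of four yeast species was made in E. coli BL21(DE3), purified on glutathione Sepharose and incubated at 10 μg/ml overnight at 4°C on cellulose-bound synthetic 15-mer peptides in which cysteines were replaced by serines. Detection used anti-GST antibody, an HRP anti-mouse secondary and luminol, followed by imaging and Genespotter quantification.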

Binder	SPOT peptide array binding signal intensity
KRRTSLFPWLHKPGI	14

These binders were tested against AgBbc1 in the same assay as above.
How it was run: as §1

Binder	SPOT peptide array binding signal intensity
KRRTSLFPWLHKPGI	19.2

The binders below were run against AgBem1-D1 in the same assay as above.
How it was run: as §1

Binder	SPOT peptide array binding signal intensity
KRRTSLFPWLHKPGI	13

What follows are binders tested against AgBzz1-D1 in the same assay as above.
How it was run: as §1

Binder	SPOT peptide array binding signal intensity
KRRTSLFPWLHKPGI	15

The binders below were run against AgBzz1-D2 in the same assay as above.
How it was run: as §1

Binder	SPOT peptide array binding signal intensity
KRRTSLFPWLHKPGI	17

The binders below were run against AgCyk3 in the same assay as above.
How it was run: as §1

Binder	SPOT peptide array binding signal intensity
KRRTSLFPWLHKPGI	4

The binders below were run against AgFus1 in the same assay as above.
How it was run: as §1

Binder	SPOT peptide array binding signal intensity
KRRTSLFPWLHKPGI	202

These binders were tested against AgHof1 in the same assay as above.
How it was run: as §1

Binder	SPOT peptide array binding signal intensity
KRRTSLFPWLHKPGI	14

The binders below were run against AgHse1 in the same assay as above.
How it was run: as §1

Binder	SPOT peptide array binding signal intensity
KRRTSLFPWLHKPGI	1230

These binders were tested against AgLsb1 in the same assay as above.
How it was run: as §1

Binder	SPOT peptide array binding signal intensity
KRRTSLFPWLHKPGI	1

These binders were tested against AgLsb4 in the same assay as above.
How it was run: as §1

Binder	SPOT peptide array binding signal intensity
KRRTSLFPWLHKPGI	53

What follows are binders tested against AgMyo5 in the same assay as above.
How it was run: as §1

Binder	SPOT peptide array binding signal intensity
KRRTSLFPWLHKPGI	≤ 0

The binders below were run against AgNbp2 in the same assay as above.
How it was run: as §1

Binder	SPOT peptide array binding signal intensity
KRRTSLFPWLHKPGI	196

These binders were tested against AgRvs167 in the same assay as above.
How it was run: as §1

Binder	SPOT peptide array binding signal intensity
KRRTSLFPWLHKPGI	2.33

What follows are binders tested against AgSho1 in the same assay as above.
How it was run: as §1

Binder	SPOT peptide array binding signal intensity
KRRTSLFPWLHKPGI	23

What follows are binders tested against AgSla1-D1-D2 in the same assay as above.
How it was run: as §1

Binder	SPOT peptide array binding signal intensity
KRRTSLFPWLHKPGI	297

Each binder was assayed against AgSla1-D3 in the same assay as above.
How it was run: as §1

Binder	SPOT peptide array binding signal intensity
KRRTSLFPWLHKPGI	5.5

The binders below were run against CaAbp1-D1 in the same assay as above.
How it was run: as §1

Binder	SPOT peptide array binding signal intensity
KRRTSLFPWLHKPGI	736

Each binder was assayed against CaAbp1-D2 in the same assay as above.
How it was run: as §1

Binder	SPOT peptide array binding signal intensity
KRRTSLFPWLHKPGI	682

What follows are binders tested against CaBbc1 in the same assay as above.
How it was run: as §1

Binder	SPOT peptide array binding signal intensity
KRRTSLFPWLHKPGI	53.2

What follows are binders tested against CaBem1-D1 in the same assay as above.
How it was run: as §1

Binder	SPOT peptide array binding signal intensity
KRRTSLFPWLHKPGI	≤ 0

The binders below were run against CaBzz1-D1 in the same assay as above.
How it was run: as §1

Binder	SPOT peptide array binding signal intensity
KRRTSLFPWLHKPGI	35

What follows are binders tested against CaBzz1-D2 in the same assay as above.
How it was run: as §1

Binder	SPOT peptide array binding signal intensity
KRRTSLFPWLHKPGI	22

What follows are binders tested against CaCyk3 in the same assay as above.
How it was run: as §1

Binder	SPOT peptide array binding signal intensity
KRRTSLFPWLHKPGI	5

What follows are binders tested against CaFus1 in the same assay as above.
How it was run: as §1

Binder	SPOT peptide array binding signal intensity
KRRTSLFPWLHKPGI	727

The binders below were run against CaHof1 in the same assay as above.
How it was run: as §1

Binder	SPOT peptide array binding signal intensity
KRRTSLFPWLHKPGI	≤ 0

These binders were tested against CaHse1 in the same assay as above.
How it was run: as §1

Binder	SPOT peptide array binding signal intensity
KRRTSLFPWLHKPGI	42.8

What follows are binders tested against CaLsb1 in the same assay as above.
How it was run: as §1

Binder	SPOT peptide array binding signal intensity
KRRTSLFPWLHKPGI	0.5

What follows are binders tested against CaLsb4 in the same assay as above.
How it was run: as §1

Binder	SPOT peptide array binding signal intensity
KRRTSLFPWLHKPGI	59.5

Each binder was assayed against CaMyo5 in the same assay as above.
How it was run: as §1

Binder	SPOT peptide array binding signal intensity
KRRTSLFPWLHKPGI	0.25

What follows are binders tested against CaNbp2 in the same assay as above.
How it was run: as §1

Binder	SPOT peptide array binding signal intensity
KRRTSLFPWLHKPGI	402

The binders below were run against CaRvs167 in the same assay as above.
How it was run: as §1

Binder	SPOT peptide array binding signal intensity
KRRTSLFPWLHKPGI	5.67

The binders below were run against CaRvs167-3 in the same assay as above.
How it was run: as §1

Binder	SPOT peptide array binding signal intensity
KRRTSLFPWLHKPGI	34.2

These binders were tested against CaSho1 in the same assay as above.
How it was run: as §1

Binder	SPOT peptide array binding signal intensity
KRRTSLFPWLHKPGI	664

Each binder was assayed against CaSla1-D1-D2 in the same assay as above.
How it was run: as §1

Binder	SPOT peptide array binding signal intensity
KRRTSLFPWLHKPGI	5.5

Each binder was assayed against CaSla1-D3 in the same assay as above.
How it was run: as §1

Binder	SPOT peptide array binding signal intensity
KRRTSLFPWLHKPGI	≤ 0

What follows are binders tested against ScAbp1 in the same assay as above.
How it was run: as §1

Binder	SPOT peptide array binding signal intensity
KRRTSLFPWLHKPGI	19

Each binder was assayed against ScBbc1 in the same assay as above.
How it was run: as §1

Binder	SPOT peptide array binding signal intensity
KRRTSLFPWLHKPGI	5.75

What follows are binders tested against ScBem1-D1 in the same assay as above.
How it was run: as §1

Binder	SPOT peptide array binding signal intensity
KRRTSLFPWLHKPGI	2

The binders below were run against ScBzz1-D1 in the same assay as above.
How it was run: as §1

Binder	SPOT peptide array binding signal intensity
KRRTSLFPWLHKPGI	5.5

What follows are binders tested against ScBzz1-D2 in the same assay as above.
How it was run: as §1

Binder	SPOT peptide array binding signal intensity
KRRTSLFPWLHKPGI	2.5

The binders below were run against ScCyk3 in the same assay as above.
How it was run: as §1

Binder	SPOT peptide array binding signal intensity
KRRTSLFPWLHKPGI	311

These binders were tested against ScFus1 in the same assay as above.
How it was run: as §1

Binder	SPOT peptide array binding signal intensity
KRRTSLFPWLHKPGI	224

The binders below were run against ScHof1 in the same assay as above.
How it was run: as §1

Binder	SPOT peptide array binding signal intensity
KRRTSLFPWLHKPGI	≤ 0

What follows are binders tested against ScHse1 in the same assay as above.
How it was run: as §1

Binder	SPOT peptide array binding signal intensity
KRRTSLFPWLHKPGI	2010

What follows are binders tested against ScLsb1 in the same assay as above.
How it was run: as §1

Binder	SPOT peptide array binding signal intensity
KRRTSLFPWLHKPGI	≤ 0

Each binder was assayed against ScLsb2 in the same assay as above.
How it was run: as §1

Binder	SPOT peptide array binding signal intensity
KRRTSLFPWLHKPGI	7.5

What follows are binders tested against ScLsb3 in the same assay as above.
How it was run: as §1

Binder	SPOT peptide array binding signal intensity
KRRTSLFPWLHKPGI	54

What follows are binders tested against ScLsb4 in the same assay as above.
How it was run: as §1

Binder	SPOT peptide array binding signal intensity
KRRTSLFPWLHKPGI	≤ 0

Each binder was assayed against ScMyo3 in the same assay as above.
How it was run: as §1

Binder	SPOT peptide array binding signal intensity
KRRTSLFPWLHKPGI	3

What follows are binders tested against ScMyo5 in the same assay as above.
How it was run: as §1

Binder	SPOT peptide array binding signal intensity
KRRTSLFPWLHKPGI	1.5

The binders below were run against ScNbp2 in the same assay as above.
How it was run: as §1

Binder	SPOT peptide array binding signal intensity
KRRTSLFPWLHKPGI	230

What follows are binders tested against ScPex13 in the same assay as above.
How it was run: as §1

Binder	SPOT peptide array binding signal intensity
KRRTSLFPWLHKPGI	1

These binders were tested against ScRvs167 in the same assay as above.
How it was run: as §1

Binder	SPOT peptide array binding signal intensity
KRRTSLFPWLHKPGI	7.67

The binders below were run against ScSho1 in the same assay as above.
How it was run: as §1

Binder	SPOT peptide array binding signal intensity
KRRTSLFPWLHKPGI	512

What follows are binders tested against ScSla1-D1-D2 in the same assay as above.
How it was run: as §1

Binder	SPOT peptide array binding signal intensity
KRRTSLFPWLHKPGI	56.5

These binders were tested against ScSla1-D3 in the same assay as above.
How it was run: as §1

Binder	SPOT peptide array binding signal intensity
KRRTSLFPWLHKPGI	≤ 0

These binders were tested against SpAbp1-D1 in the same assay as above.
How it was run: as §1

Binder	SPOT peptide array binding signal intensity
KRRTSLFPWLHKPGI	420

These binders were tested against SpBbc1 in the same assay as above.
How it was run: as §1

Binder	SPOT peptide array binding signal intensity
KRRTSLFPWLHKPGI	≤ 0

The binders below were run against SpBzz1-D1 in the same assay as above.
How it was run: as §1

Binder	SPOT peptide array binding signal intensity
KRRTSLFPWLHKPGI	27

These binders were tested against SpBzz1-D2 in the same assay as above.
How it was run: as §1

Binder	SPOT peptide array binding signal intensity
KRRTSLFPWLHKPGI	≤ 0

These binders were tested against SpCyk3 in the same assay as above.
How it was run: as §1

Binder	SPOT peptide array binding signal intensity
KRRTSLFPWLHKPGI	3

The binders below were run against SpHof1 in the same assay as above.
How it was run: as §1

Binder	SPOT peptide array binding signal intensity
KRRTSLFPWLHKPGI	54

These binders were tested against SpHof1-2 in the same assay as above.
How it was run: as §1

Binder	SPOT peptide array binding signal intensity
KRRTSLFPWLHKPGI	2.75

What follows are binders tested against SpHof1-3 in the same assay as above.
How it was run: as §1

Binder	SPOT peptide array binding signal intensity
KRRTSLFPWLHKPGI	586

The binders below were run against SpHse1 in the same assay as above.
How it was run: as §1

Binder	SPOT peptide array binding signal intensity
KRRTSLFPWLHKPGI	844

The binders below were run against SpLsb1 in the same assay as above.
How it was run: as §1

Binder	SPOT peptide array binding signal intensity
KRRTSLFPWLHKPGI	0.5

What follows are binders tested against SpLsb4 in the same assay as above.
How it was run: as §1

Binder	SPOT peptide array binding signal intensity
KRRTSLFPWLHKPGI	8.5

Each binder was assayed against SpMyo1 in the same assay as above.
How it was run: as §1

Binder	SPOT peptide array binding signal intensity
KRRTSLFPWLHKPGI	2.5

Each binder was assayed against SpNbp2 in the same assay as above.
How it was run: as §1

Binder	SPOT peptide array binding signal intensity
KRRTSLFPWLHKPGI	418

What follows are binders tested against SpPex13 in the same assay as above.
How it was run: as §1

Binder	SPOT peptide array binding signal intensity
KRRTSLFPWLHKPGI	6.5

What follows are binders tested against SpRvs167 in the same assay as above.
How it was run: as §1

Binder	SPOT peptide array binding signal intensity
KRRTSLFPWLHKPGI	≤ 0

The binders below were run against SpSla1-D1-D2 in the same assay as above.
How it was run: as §1

Binder	SPOT peptide array binding signal intensity
KRRTSLFPWLHKPGI	≤ 0

The binders below were run against SpSla1-D3 in the same assay as above.
How it was run: as §1

Binder	SPOT peptide array binding signal intensity
KRRTSLFPWLHKPGI	4

— the supplement of paper PMC4466140
